From PubChem BioAssay
This is a sample that favours compounds with a hit; in the whole collection about 3.8% have one here.
HT1080-NT tox = kills 2HG-producing HT-1080-NT fibrosarcoma cells; 1.6% of 360,000 active; Potency, µM (titrated, usually from 46.1 µM), without a hit: at the top dose activity, negative = less viability, hits mostly cytotoxic; HT-1080-NT fibrosarcoma viability, CellTiter-Glo ATP luminescence, 48 h; AID 686970;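 further: NT is the 2HG producing partner of a matched IDH1 knockdown line; 0% = DMSO-treated cells and -100% = media-only wells without cells; nearly all actives have a fitted effect of over 55% in size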
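Read-out is CellTiter-Glo luminescence after 10 minutes at room temperature, following 48 hours' compound treatment of HT-1080-NT cells (750 cells/well, RPMI, 5% FBS, 37 degrees C).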
TGFb inhibitor = blocks TGF-b signaling | HepG2 CAGA-GFP TGF-b/SMAD3 reporter, GFP fluorescence, 18 h; TGF-beta stimulated, 500 pg/mL final | Potency, µM (titrated, usually from 46.1 µM), for the others: top-dose activity, negative = inhibition, actives largely listed as inhibitors | 1.2% of 410,000 active; further: on the % scale 0 is the no-effect control and ±100 the full control effect; nearly all actives have a fitted effect of over 65% in size
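Per well, imaged GFP fluorescence of HEPG2 CAGA-GFP cells gives the signal; cells get compound, then TGF-beta (500 pg/mL final), 18 h at 37 degrees C; %Activity versus -TGF-beta and +DMSO controls.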
S2 tox = reduces viability in counter-screen for ATXN expression inhibitors; S2 cells (HEK-293 line with an ATXN2-luciferase reporter) viability, CellTiter-Fluor protease fluorescence, 24 h; Potency, µM (series often up to 56.7 µM), usual class: cytotoxic; 0.49% of 400,000 active; further: nearly all actives have a fitted effect of over 40% in size
HT1080 IDH1KD tx = kills HT-1080 cells with IDH1 knockdown. HT-1080 IDH1 knockdown viability, ATP luminescence, 48 h. Potency, µM (highest dose often 46.1 µM), inactives show at the highest dose activity, negative = toxicity, hits mostly cytotoxic. 2% of 360,000 active. AID 686971;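 further: 0% = DMSO wells and -100% = cell-free medium wells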
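After a 2 h attachment period, IDH1KD HT-1080 cells took pin-transferred compound for 48 h at 37 °C; ATP-based luminescence after 10 min room-temperature reagent incubation reported viability.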
HepG2 tox = HepG2 cytotoxicity, counter-screen for TGF-b inhibitors | 0.76% of 410,000 active | Potency, µM (highest dose often 46.1 µM), for inactives: top-dose activity change, negative = cytotoxicity, most hits filed as cytotoxic | HepG2 CAGA-GFP viability, ATP luminescence, 18 h
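CellTiter-Glo luminescence gave cytotoxicity after 18 hours at 37 degrees C. The cells were HepG2 CAGA-GFP in 1% FBS DMEM, stimulated with 500 pg/mL TGF-beta after compound addition. %Activity was normalised to no-cell wells (complete cell-killing) and DMSO (no toxicity), and curves were fitted and classified.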
ATXN2 expr inh = ATXN2 expression inhibition | HEK-293 ATXN2-luciferase reporter, luminescence, 24 h | Potency, µM (top dose mostly 57 µM), for the others: at the highest dose activity change, negative = inhibition, actives largely listed as inhibitors | 0.72% of 360,000 active; further: on the % scale 0 is the no-effect control and ±100 the full control effect; nearly all actives have a fitted effect of over 55% in size
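qHTS (up to 57 uM final) was run with 24 h compound exposure of reporter cells at 37 °C. Each well was multiplexed: SteadyGlo luminescence measured ATXN2-luciferase expression after a fluorogenic Gly-Phe-AFC viability readout (25 uM final).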
* hit, by the source's call; i = inactive; ? = inconclusive; / = no result shown; [ ] = another dose, or the depositor's remark. The call rests on the fitted dose curve; in most records, active means well fitted curve in the direction sought with a large enough effect; inconclusive means small, poorly fitted or top-dose-only effect, or another doubt; inactive means no such curve, though single readings can be large; an effect the other way counts as inactive or inconclusive. Potency means the concentration at half of the fitted maximal effect.

SMILES | HT1080-NT tox | TGFb inhibitor | S2 tox | HT1080 IDH1KD tx | HepG2 tox | ATXN2 expr inh
CCOc1ccccc1NC(=O)Cn1nnc(C(=O)NCc2ccc3c(c2)OCO3)c1N | ? | 0% | ? | 12µM* | 3% | /
O=C(NCC1CCN(Cc2cccc(Cl)c2)CC1)Nc1ccc(F)c(Cl)c1 | / | 22µM* | 22µM* | / | -113% | ?
O=C1OC(c2ccccc2)(c2cc(Br)ccc2O)c2ccccc21 (stereo not drawn) | 16µM* | 20µM* | / | 21µM* | -183% | ?
CCCCNc1c(-c2ccc(OC)c(SC(C)CC)c2)nc2cc(C)ccn12 (stereo not drawn) | 21µM* | 11µM* | 32µM* | 23µM* | 11µM* | 25µM*
c1ccc(-c2nnc(-c3ccccn3)nn2)nc1 | -9% | -10% | i | -13% | -46% | 1%
O=C(NCCc1ccccn1)C1CC12CCN(C(=O)c1ccccc1Cl)CC2 (stereo not drawn) | / | / | i | / | / | /
Cc1ccccc1N1CC(c2nc3ccccc3n2CCC2CCCCC2)CC1=O (stereo not drawn) | / | ? | / | / | -103% | ?
Cc1cnc(-n2ncc(C(=O)N[C@H]3CCCCNC3=O)c2C2CC2)nc1-c1cccs1 | / | / | i | / | / | /
COc1cccc(NC(=O)C2(C)CCN2Cc2cccc(OC)c2F)c1 (stereo not drawn) | -18% | -4% | ? | ? | -28% | 10%
COc1ccc(C(=O)C[n+]2ccc(Cl)c3ccc(Cl)cc32)cc1 | / | 0% | / | / | 7% | /
O=C(Nc1cc(C(=O)NC2CCOCC2)c2c(c1)ncn2C1CCCC1)c1ccccc1 | / | / | i | / | / | /
CCc1ccc(S(=O)(=O)/N=C2\C=C(NS(=O)(=O)c3ccccc3)C(=O)c3ccccc32)cc1 | -21% | ? | ? | -23% | -60% | -21%
Cn1c(-c2ccc(Br)o2)nc2ccccc21 | 12µM* | ? | i | 18µM* | -64% | 19%
Cc1ccc(-c2nn(-c3ccccc3)cc2C=O)o1 | ? | -7% | i | 18µM* | -11% | 5%
NNC(=O)c1sccc1OCc1ccc(F)cc1 | 3% | -2% | i | 2% | -1% | -19%[11.3 µM]
Nc1ccn([C@@H]2O[C@H](CO)[C@@H](O)[C@H]2O)c(=O)n1 | -18% | -4% | i | 4% | 4% | ?
O=C(CCl)N=c1sccn1Cc1ccccc1Cl | 0.092µM* | 11µM* | / | 0.092µM* | 10µM* | ?
c1ccc(-n2nnnc2-c2cccc3ccccc23)cc1 | 5.8µM* | -29% | i | 8.2µM* | -18% | -15%
CN1CCN(C(=O)C2=C[C@@H](c3ccc(C(F)(F)F)cc3)C[C@@H](OCc3ccc(CO)cc3)O2)CC1 | -4% | -2% | i | -19% | -53% | -5%
COc1ccc(S(=O)(=O)N2c3ccc(Cl)cc3[C@@](O)(c3ccccc3Cl)[C@H]2C(=O)N2CCC[C@@H]2C(N)=O)cc1OC | / | / | i | / | / | 7%
COc1ccc(Cl)cc1-c1cc(C(=O)Nc2ccc(C)c(NS(C)(=O)=O)c2)[nH]n1 | 21µM* | ? | 16µM* | 23µM* | -73% | 22µM*
O=S(=O)(Nc1nc2ccccc2nc1NCc1ccco1)c1ccc(Cl)cc1 | ? | ? | i | ? | -24% | -9%
CN(C(=O)CO)c1c(I)c(C(=O)NCC(O)CO)c(I)c(C(=O)NCC(O)CO)c1I (stereo not drawn) | / | / | i | / | / | /
CCNc1nc(NCc2ccco2)c2ccccc2n1 | / | ? | / | / | -8% | /
CC(C)(C)NC(=O)C(c1ccc(-c2ccccc2)cc1)N(C[C@H]1CC[C@@H]([C@@H]2CC[C@H](CO)O2)O1)C(=O)c1ccc(C(C)(C)C)cc1 (stereo partly drawn) | ? | ? | 20µM* | ? | -96% | -28%
SMILES | HT1080-NT tox | TGFb inhibitor | S2 tox | HT1080 IDH1KD tx | HepG2 tox | ATXN2 expr inh
Oc1ccc(C[C@H]2CNCCN2CCC23CC4CC(CC(C4)C2)C3)cc1 | 16µM* | ? | ? | ? | -92% | ?
Cc1ccc(-c2nnc(Nc3ccccc3)o2)cc1 | ? | 3% | i | 2% | -46% | 22µM*
CS(=O)(=O)c1ccc(-c2cccc3c2OC(CNC(=O)c2cc(C4CC4)[nH]n2)C3)cc1 (stereo not drawn) | / | / | i | / | / | /
COc1ccc(C(=O)N/N=C/c2cccc3cccnc23)cc1 | -16% | ? | i | ? | -7% | 22µM*
O=C(COc1ccccc1)Nc1cccc(-c2nc3cc4ccccc4cc3[nH]2)c1 | ? | ? | ? | ? | 10µM* | -20%
CCN1CCN(Cc2ccc(NC(=O)c3ccc(C)c(NC(=O)c4ccc5n[nH]nc5c4)c3)cc2C(F)(F)F)CC1 | -3% | ? | i | -7% | -26% | -5%
Cc1cc(N2CCOCC2)nc2ccc(NC(=O)CCC(=O)N3CCN(c4cccc(C(F)(F)F)c4)CC3)cc12 | 23µM* | ? | ? | ? | -15% | -10%
Cc1ccc2cc(C(c3nnnn3C3CCCC3)N(Cc3ccccc3)Cc3ccco3)c(=O)[nH]c2c1 (stereo not drawn) | 14% | ? | i | 8% | 8% | 11%
Cc1cnc(C)c(Nc2nc(C(N)Cc3ccc(F)cc3)cs2)n1 (stereo not drawn) | 21µM* | ? | ? | ? | -107% | ?
OC1(c2cccnc2)CCN(Cc2ccc3c(c2)CN(Cc2cccc4nccnc24)CCO3)CC1 | / | / | i | / | / | /
CCCSCCCNC(=O)C1CCCN(C(=O)c2cnn(-c3ccccc3)c2-n2cccc2)C1 (stereo not drawn) | / | 16µM* | i | / | -23% | -12%
Cc1ccc2c(c1)[nH]c1c(N3CCN(Cc4ccccc4)CC3)ncnc12 | ? | 11µM* | / | ? | -70% | 8.9µM*
Cc1ccc(C)c(N2CCN(C(=O)C3CCCN(c4ncnc5c4nc4n5CCCCC4)C3)CC2)c1 (stereo not drawn) | 16% | 18µM* | ? | 17% | -45% | ?
COc1ccc2nc3c(cc2c1)c(NC(=O)c1cccs1)nn3CC(C)C | ? | ? | i | 13µM* | -64% | -21%
CCOc1ccccc1C1C(C(=O)Nc2ccccc2)=C(C)Nc2c(C(=O)Nc3ccc(F)cc3)cnn21 (stereo not drawn) | / | -14% | i | / | 5% | -1%
COc1cc2nc(N3CCCC(O)C3)c(CNCc3ccccc3C(F)(F)F)cc2c(OC)c1OC (stereo not drawn) | / | / | i | / | / | /
CCOc1ccc(NC(=O)c2cc3ccccc3cc2OC)cc1 | ? | -20% | i | 23µM* | 1% | 21%
C=CCn1c(Sc2ncc([N+](=O)[O-])s2)n[nH]c1=O | 5.8µM* | 3.5µM* | 30µM* | 5.2µM* | -105% | ?
Cc1oc(-c2ccccc2F)nc1Cn1c(SCc2cccc(C(F)(F)F)c2)nc2ccncc21 | / | ? | ? | / | -65% | -32%
COc1ccccc1NC(=O)C1=C(C)Nc2nc(-c3ccco3)nn2C1c1cccc(C)c1 (stereo not drawn) | / | ? | i | / | 2% | -12%
O=C1CC(c2ccc(Cl)cc2)CC(=O)N1 | / | / | i | / | / | -1%
